Measurements as given in PubChem BioAssay (NCATS).
Results filed as inconclusive are left out. Calls of active or inactive are those of the source. Unless noted, the call rests on the fitted dose curve; in most records, active means well fitted curve in the direction sought with a large enough effect; inconclusive means small, poorly fitted or top-dose-only effect, or another doubt; inactive means no such curve, though single readings can be large; an effect the other way counts as inactive or inconclusive.

Experiments:
[1] = qHTS to identify inhibitors of the type 1 interferon - major histocompatibility complex class I in skeletal muscle: primary screen against the NCATS Pharmaceutical Collection (AID 1347407);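 further: luminescence of HiBiT knocked into endogenous HLA-B as interferon-induced MHC class I level; on the % scale 0 is the no-effect control and ±100 the full control effect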
Procedure, shortened: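 HLA-B HiBiT myoblasts, dexamethasone-free growth medium + 4 ng/ml IFN-b; compounds pinned 1 h after seeding, […] from 46 uM; 24 h, 37 C, 5% CO2; lytic HiBiT detection, 10 min RT, luminescence.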

[2] = molecular target: Protein phosphatase 1D (Homo sapiens) (UniProt O15297); assay: Rhodamine-PBP qHTS Assay for Modulators of WT P53-Induced Phosphatase 1 (WIP1) (AID 1347425); further: % of control where 0% means no effect
Protein phosphatase 1D (Homo sapiens), sequence (O15297 whole entry, looked up): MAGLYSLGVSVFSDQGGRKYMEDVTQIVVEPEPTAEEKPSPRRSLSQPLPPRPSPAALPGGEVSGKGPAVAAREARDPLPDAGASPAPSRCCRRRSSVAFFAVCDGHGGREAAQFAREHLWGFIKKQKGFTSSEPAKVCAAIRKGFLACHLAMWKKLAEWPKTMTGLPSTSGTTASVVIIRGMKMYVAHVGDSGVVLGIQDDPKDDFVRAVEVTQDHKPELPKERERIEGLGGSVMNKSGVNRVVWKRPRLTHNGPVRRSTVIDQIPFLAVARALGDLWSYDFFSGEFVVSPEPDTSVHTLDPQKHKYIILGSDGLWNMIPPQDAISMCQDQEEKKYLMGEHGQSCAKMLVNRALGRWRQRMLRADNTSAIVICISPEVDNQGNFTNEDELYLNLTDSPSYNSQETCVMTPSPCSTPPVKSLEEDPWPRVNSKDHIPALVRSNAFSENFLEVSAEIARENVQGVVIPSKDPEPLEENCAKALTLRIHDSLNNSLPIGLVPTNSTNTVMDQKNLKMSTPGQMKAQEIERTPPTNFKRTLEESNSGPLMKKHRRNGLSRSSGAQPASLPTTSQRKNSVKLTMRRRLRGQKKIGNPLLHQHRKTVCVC
Procedure, shortened: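 5 nM WIP1 + 10 uM Rh-PBP, 50 mM Tris pH 7.5, 30 mM MgCl2, 1 mM TCEP, 0.1 mM EGTA, BSA; cpds pinned, 1 hr RT; + 10 uM phosphopeptide; fluorescence 1-min reads x 11 min; delta = f1 - f0.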

[3] = Primary qHTS for inhibitors of La Crosse Virus (LACV) - induced cell death in SH-SY5Y cells (AID 1508616);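 further: top concentration of the series differs between compounds; 0% = infected DMSO wells and 100% = uninfected DMSO wells; higher means more rescue of cells from virus-induced death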
Procedure, shortened: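 Luminescent ATP readout (ATPLite 1step, 5 min room temperature) measured rescue from LACV-induced death after 6 days of infection at 0.01 MOI; normalized to infected DMSO wells and uninfected DMSO wells.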

[4] = molecular target: Calcium and integrin-binding protein 1 (Homo sapiens) (UniProt Q99828); assay: Primary qHTS for Identification of Calcium Integrin Binding Protein 1 (CIB1) Competitor (AID 1508620);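 further: GST tagged CIB1 binding a fluorescein labelled alphaIIb integrin peptide tracer; top concentration of the series differs between compounds; on the % scale 0 is the no-effect control and ±100 the full control effect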
Calcium and integrin-binding protein 1 (Homo sapiens), sequence (Q99828 whole entry, looked up): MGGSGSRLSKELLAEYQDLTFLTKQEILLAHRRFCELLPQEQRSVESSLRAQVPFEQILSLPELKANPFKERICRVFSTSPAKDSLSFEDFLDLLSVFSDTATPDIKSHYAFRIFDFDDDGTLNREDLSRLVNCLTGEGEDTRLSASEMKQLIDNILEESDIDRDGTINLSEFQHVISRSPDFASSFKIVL
Procedure, shortened: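 Fluorescence polarization competition: CIB1-GST (1 uM final) preincubated with compound 15 min at room temperature, then FITC-labeled alphaIIb peptide (100 nM final) added for another 15 min. Polarization read at Ex 480/Em 540.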

[5] = Counterscreen qHTS for small molecule stabilizers of the endoplasmic reticulum resident proteome: GLuc-NoTag assay (AID 1508627);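 further: SH-SY5Y cells given compound then 100 nM thapsigargin to empty ER calcium; series mostly up to about 76 µM; 0% = thapsigargin alone and -100% = DMSO vehicle control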
Procedure, shortened: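 SH-SY5Y cells stably expressing constitutively secreted GLuc (no SERCaMP tag) were pre-incubated 5 h, treated with compound for 19 h, then 100 nM thapsigargin for 4 h at 37C; medium GLuc read by coelenterazine luminescence.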

[6] = Confirmatory qHTS for small molecule stabilizers of the endoplasmic reticulum resident proteome: Secreted ER Calcium Modulated Protein (SERCaMP) assay (AID 1508628);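 further: SH-SY5Y cells given compound 16 h then thapsigargin 100 nM for 4 h; series mostly up to about 76 µM; on the % scale 0 is the no-effect control and ±100 the full control effect; nearly all actives have a fitted effect of over 40% in size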
Procedure, shortened: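 We seeded SH-SY5Y-GLuc-SERCaMP cells, added compounds (three concentrations in the primary run, eleven up to 76.6 uM in confirmation), incubated 16 h, depleted ER calcium with thapsigargin, and read luciferase 4 h later.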

[7] = Primary qHTS for small molecule stabilizers of the endoplasmic reticulum resident proteome: Secreted ER Calcium Modulated Protein (SERCaMP) assay (AID 1508630); further: on the % scale 0 is the no-effect control and ±100 the full control effect
Procedure, shortened: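 GLuc-SERCaMP-expressing SH-SY5Y cells, pretreated 16 h with compound, are challenged with thapsigargin to empty ER calcium stores; after 4 h, coelenterazine is added directly to the medium and luminescence is imaged.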

[8] = molecular target: Protein phosphatase 1D (Homo sapiens) (UniProt O15297); assay: RapidFire Mass Spectrometry qHTS Assay for Modulators of WT P53-Induced Phosphatase 1 (WIP1) (AID 1347424);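 further: amount of dephosphorylated VEPPL-S-QETFS peptide product formed by WIP1; series mostly up to about 63 µM; plate controls were DMSO wells for no effect and GSK830371 inhibitor control at 10 µM for full effect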
Procedure, shortened: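 WIP1 (10 nM final) was preincubated 1 h at room temperature with compounds in Tris-HCl pH 7.5, 30 mM MgCl2, TCEP, EGTA, BSA; 2 uM VEPPL-pS-QETFS phosphopeptide was added for 5 min, quenched with formic acid, and dephosphorylated product quantified by RapidFire MS.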

[9] = A High-Content qHTS Against Drug Library for the Identification of Small Molecules that Inhibit DYT1 Early Onset Primary Dystonia-Associated Cell Pathology (AID 1645839; calls by dose curve; further: series mostly up to about 46 µM)
Procedure, shortened: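 Readout: %pathology, the punctate EGFP-TorsinA distribution from imaging, as the primary channel and cell count as the toxicity counterscreen. HEK293 Flp-In cells expressing delE TorsinA were induced with tetracycline and treated with compound for 48 h.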

[10] = molecular target: Cytochrome P450 2D6 (Homo sapiens) (UniProt P10635); assay: Cytochrome P450 family 2 subfamily D member 6 (CYP2D6) small molecule antagonists: luciferase biochemical (cell-free) qHTS assay (AID 1645840; active means well fitted curve in the direction sought with a large enough effect in the repeat runs; an effect the other way counts as inactive or inconclusive; further: nearly all actives have a fitted effect of over 55% in size; further: potency means the concentration at half of the fitted maximal effect; on activity change, negative = inhibition: series mostly up to about 57 µM; on the % scale 0 is the no-effect control and ±100 the full control effect)
Cytochrome P450 2D6 (Homo sapiens), sequence (P10635 whole entry, looked up): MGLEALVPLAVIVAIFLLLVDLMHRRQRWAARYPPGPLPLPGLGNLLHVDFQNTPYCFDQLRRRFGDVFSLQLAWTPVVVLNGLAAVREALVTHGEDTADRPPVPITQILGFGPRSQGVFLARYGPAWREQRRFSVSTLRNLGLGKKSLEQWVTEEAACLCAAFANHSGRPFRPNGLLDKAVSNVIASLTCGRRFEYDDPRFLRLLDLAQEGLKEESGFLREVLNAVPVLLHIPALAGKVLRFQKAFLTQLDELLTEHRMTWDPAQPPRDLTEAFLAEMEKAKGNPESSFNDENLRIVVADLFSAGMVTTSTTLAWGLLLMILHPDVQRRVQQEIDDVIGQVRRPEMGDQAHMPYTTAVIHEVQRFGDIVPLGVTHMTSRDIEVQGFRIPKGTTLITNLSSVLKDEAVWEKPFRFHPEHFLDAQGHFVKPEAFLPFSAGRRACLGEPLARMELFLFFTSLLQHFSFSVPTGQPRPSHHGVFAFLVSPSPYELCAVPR
Procedure, shortened: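 P450-Glo luminescent screen: recombinant CYP2D6 enzyme–proluciferin substrate mix preincubated with compound 10 min at room temperature, then NADPH regeneration added for 1 h at room temperature. Detection reagent added for 20 min; luciferin light read as relative luminescence units.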

[11] = molecular target: Cytochrome P450 3A4 (Homo sapiens) (UniProt P08684); assay: Cytochrome P450 family 3 subfamily A member 4 (CYP3A4) small molecule antagonists: luciferase qHTS assay (AID 1645841; active means well fitted curve in the direction sought with a large enough effect in the repeat runs; an effect the other way counts as inactive or inconclusive; further: nearly all actives have a fitted effect of over 45% in size)
Cytochrome P450 3A4 (Homo sapiens), sequence (P08684 whole entry, looked up): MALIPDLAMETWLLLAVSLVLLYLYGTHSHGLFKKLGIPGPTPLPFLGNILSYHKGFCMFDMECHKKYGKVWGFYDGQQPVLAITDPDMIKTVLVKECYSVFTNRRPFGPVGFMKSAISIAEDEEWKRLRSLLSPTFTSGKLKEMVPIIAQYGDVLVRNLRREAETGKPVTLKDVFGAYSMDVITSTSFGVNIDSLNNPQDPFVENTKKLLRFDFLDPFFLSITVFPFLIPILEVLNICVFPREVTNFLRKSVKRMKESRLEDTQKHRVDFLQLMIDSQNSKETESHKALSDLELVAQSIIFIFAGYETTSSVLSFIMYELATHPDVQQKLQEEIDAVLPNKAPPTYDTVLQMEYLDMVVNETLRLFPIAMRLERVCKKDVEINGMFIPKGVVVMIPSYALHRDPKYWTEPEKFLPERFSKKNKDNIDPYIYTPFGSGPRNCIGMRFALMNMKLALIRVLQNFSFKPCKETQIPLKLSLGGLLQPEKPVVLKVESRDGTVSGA
Procedure, shortened: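 P450-Glo CYP3A4 enzyme with proluciferin substrate was preincubated with DMSO-dissolved compounds for 10 min at room temperature. NADPH regeneration solution started a 1 h reaction. Detection reagent stopped it, and luminescence was read after 20 min.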

Cc1ccc2c(c1)c1c3n2CCNC3CCC1 (centres undefined)
inactive: outcome [1] | outcome [2] | outcome [3] | outcome [4] | outcome [5] | Potency [6] | outcome [7]

CC1(c2ccccc2)OC(C(=O)O)=CC1=O (centres undefined)
inactive: outcome [1] | outcome [8] | outcome [3] | outcome [4] | outcome [7] | Potency [9] | Potency [10] | outcome [11]

COc1ccc(-c2cc(=O)c3c(O)cc(O[C@@H]4O[C@H](CO[C@@H]5O[C@@H](C)[C@H](O)[C@@H](O)[C@H]5O)[C@@H](O)[C@H](O)[C@H]4O)cc3o2)cc1O
inactive: outcome [1] | outcome [8] | outcome [3] | outcome [7] | Potency [10]

O=C(/C=C/c1ccccc1)OCc1ccccc1
inactive: outcome [1] | outcome [8] | outcome [3] | outcome [4] | Potency [9] | Potency [10]

CN1C(=O)CC(c2ccccc2)C1=O (centres undefined)
inactive: outcome [1] | outcome [2] | outcome [3] | outcome [4] | outcome [7] | Potency [9] | Potency [10]

CC(C)=CCC/C(C)=C/CO
inactive: outcome [1] | outcome [8] | outcome [3] | outcome [7] | Potency [9]

NC(=O)NC1NC(=O)NC1=O (centres undefined)
inactive: outcome [1] | outcome [8] | outcome [3] | outcome [4] | Potency [9] | Potency [10]

CCN(CC)CCOC(=O)C(c1ccccc1)c1ccccc1
inactive: outcome [1] | outcome [8] | outcome [3] | outcome [4] | outcome [7] | Potency [9]
active: Potency [10] 1950 nM

CC(=O)N(CC(O)CO)c1c(I)c(C(=O)NCC(O)CO)c(I)c(C(=O)NCC(O)CO)c1I (centres undefined)
inactive: outcome [1] | outcome [8] | outcome [3] | outcome [4] | Potency [9] | Potency [10]

O=C(O)Cc1cn(-c2ccccc2)nc1-c1ccc(Cl)cc1
inactive: outcome [1] | outcome [8] | outcome [3] | Potency [9] | Potency [10]

CNc1c2c(nn1C)CCCC2
inactive: outcome [1] | outcome [8] | outcome [4] | outcome [7] | Potency [9] | Potency [10]

CCCCCCCCCCOc1cc2c(=O)c(C(=O)OCC)c[nH]c2cc1OCC
inactive: activity change, negative = inhibition [1] 0.347% [at 3.83 µM] | activity change, negative = inhibition [8] 14.2% [at 6.17 µM] | activity change [3] 5.38% [at 0.431 µM] | activity change, negative = inhibition [4] 6.25% [at 12.4 µM] | activity change, negative = inhibition [7] 2.46% [at 3.88 µM] | % pathology change, negative = correction [9] 23.7% [at 4.63 µM] | activity change, negative = inhibition [10] 3.17% [at 4.83 µM]

CC(=O)NS(=O)(=O)c1ccc(N)cc1
inactive: outcome [1] | outcome [8] | outcome [4] | outcome [7] | Potency [9] | Potency [10] | outcome [11]

Cc1ccsc1/C=C/C1=NCCCN1C
inactive: outcome [1] | outcome [2] | outcome [3] | outcome [4] | outcome [7] | Potency [9]

CCOc1ccc(C(=O)OCCN(CC)CC)cc1
inactive: outcome [1] | outcome [8] | outcome [3] | outcome [4] | outcome [7] | Potency [9]
active: Potency [10] 2720 nM

NCC1CCC(C(=O)Oc2ccc(CCC(=O)O)cc2)CC1 (centres undefined)
inactive: outcome [1] | outcome [8] | outcome [3] | outcome [4] | Potency [9] | Potency [10]

CC(=O)N1C[C@H](O)C[C@H]1C(=O)O
inactive: outcome [1] | outcome [8] | outcome [3] | Potency [9] | Potency [10]

NS(=O)(=O)c1cc(-c2nn[nH]n2)c(NCc2cccs2)cc1Cl
inactive: outcome [1] | outcome [8] | outcome [3] | outcome [7] | Potency [9] | Potency [10]

O=C(O)Cn1c(C(=O)Nc2nc(-c3ccccc3Cl)cs2)cc2ccccc21
inactive: outcome [1] | outcome [3]

O=C(O)[C@@H]1[C@H]2C[C@H]3c4[nH]c5ccccc5c4CCN3C[C@@H]2CC[C@@H]1O
active: Potency [10] 977 nM
inactive: outcome [1] | outcome [2] | outcome [3] | outcome [7] | Potency [9]

c1ccc2[nH]ccc2c1
inactive: outcome [8] | outcome [2] | outcome [4] | Potency [9] | Potency [10]

CN[C@@H]1[C@@H](O)[C@@H](O[C@@H]2[C@H](O)[C@H](O[C@H]3OC(CN)=CC[C@H]3N)[C@@H](N)C[C@H]2N)OCC1(C)O (some centres undefined)
inactive: outcome [1] | outcome [2] | outcome [4] | Potency [9]

O=C1c2ccccc2C(=O)C1c1ccc(Br)cc1
inactive: outcome [1] | outcome [3] | outcome [4] | outcome [7] | Potency [9] | Potency [10]

NS(=O)(=O)c1ccc(NC(=O)CCC(=O)O)cc1
inactive: outcome [1] | outcome [2] | outcome [3] | outcome [4] | Potency [9] | Potency [10]

O=C(O)COC(=O)Cc1ccccc1Nc1c(Cl)cccc1Cl
inactive: outcome [1] | outcome [2] | outcome [3] | outcome [4] | Potency [9] | Potency [10]

CC1(C)[C@@H](OC(=O)CCC(=O)O)CC[C@]2(C)[C@H]3C(=O)C=C4[C@@H]5C[C@@](C)(C(=O)O)CC[C@]5(C)CC[C@@]4(C)[C@]3(C)CC[C@@H]12
inactive: outcome [1] | outcome [3] | outcome [7] | Potency [9] | Potency [10]

COC(=O)c1cccnc1
inactive: outcome [1] | outcome [2] | outcome [3] | outcome [4] | Potency [9] | Potency [10]

Cn1c(=O)c2c(ncn2CCO)n(C)c1=O
inactive: outcome [1] | outcome [3] | outcome [4] | outcome [7] | Potency [9] | Potency [10]
